Experimental findings from PubChem BioAssay (Tox21) are described below.

Each structure is given as a SMILES string. Records with an inconclusive call do not appear. The source made the active and inactive calls. Calls come from the whole dose curve.

Peroxisome proliferator-activated receptor delta (Homo sapiens), sequence (Q03181 whole entry, looked up): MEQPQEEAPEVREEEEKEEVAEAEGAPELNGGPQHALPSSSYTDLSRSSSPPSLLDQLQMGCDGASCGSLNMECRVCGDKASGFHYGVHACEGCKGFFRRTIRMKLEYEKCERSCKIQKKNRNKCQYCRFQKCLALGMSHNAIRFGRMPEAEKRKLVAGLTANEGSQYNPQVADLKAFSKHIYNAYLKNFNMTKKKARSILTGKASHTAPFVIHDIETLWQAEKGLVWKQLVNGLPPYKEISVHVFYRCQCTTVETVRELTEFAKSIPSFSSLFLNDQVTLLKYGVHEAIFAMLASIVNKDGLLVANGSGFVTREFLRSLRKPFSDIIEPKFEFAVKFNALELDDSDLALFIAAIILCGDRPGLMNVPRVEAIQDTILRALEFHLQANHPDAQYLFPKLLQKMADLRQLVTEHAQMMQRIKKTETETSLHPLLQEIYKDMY

The target in this test is Peroxisome proliferator-activated receptor delta (Homo sapiens) (UniProt Q03181). The experiment in a line: qHTS assay to identify small molecule agonists of the peroxisome proliferator-activated receptor delta (PPARd) signaling pathway (AID 743212). The following applies: HEK293H PPARd-UAS-bla, beta-lactamase FRET ratio, 17 h; series mostly up to 62.6 µM. The source says:
U.S. Tox21 Program National Center for Advancing Translational Sciences [NCATS] NIH Chemical Genomics Center [NCGC] U.S. Environmental Protection Agency [EPA] National Institutes of Environmental Health Sciences [NIEHS] National Toxicology Program [NTP] U.S. Food and Drug Administration [FDA] Tox21 Assay Overview: The peroxisome proliferator-activated receptors (PPARs) are lipid-activated transcription factors of the nuclear receptor superfamily with three distinct subtypes namely PPAR alpha, PPAR delta (PPARd) and PPAR gamma. All these subtypes heterodimerizes with Retinoid X receptor (RXR) and have different physiological functions. […] To identify the compounds that activate PPAR-delta signaling, GeneBLAzer PPAR delta UAS-bla HEK293H cell line (Invitrogen, Carlsbad, CA, USA) containing a beta-lactamase reporter gene under the control of an Upstream Activator Sequence (UAS) was used to screen the Tox21 compound library.
Tox21 Assay Protocol Summary: PPARd-bla cells were dispensed at 3000 cells/6uL/well in 1536-well black wall/clear bottom plates using a Multidrop Combi (Thermo Fisher Scientific, Waltham, MA) dispenser. After the assay plates were incubated at 37 C and 5% CO2 for 5 h, 23 nL of compounds dissolved in DMSO, positive controls or DMSO only was transferred to the assay plate by a Pintool station (Kalypsys, San Diego, CA). The assay plates were incubated at 37C for 17 h. After 1 uL of LiveBLAzerTM B/G FRET substrate was added using a Bioraptr Flying Reagent Dispenser (FRD) workstation (Beckman Coulter, Indianapolis, IN, USA), the plates were incubated at room temperature for 2 h, and fluorescence intensity was measured by an Envision plate reader (PerkinElmer, Shelton, CT).
For `OCC1CCCO1` (stereo not given), the result was inactive.

On to `CCOC(=O)C1OC1c1ccccc1` (stereo not given), for which the outcome was inactive.

As for `S=c1nc[nH]c2nc[nH]c12`, the outcome was inactive.

As to `Clc1ccc(Cl)c(Cl)c1Cl`, the result was inactive.

As for `CCOC(=O)/C=C\C(=O)OCC`, the result was inactive.

In the case of `O=C(c1cc(O)c(O)c(O)c1)c1ccc(O)c(O)c1O`, the outcome was inactive.

`C[C@@H]1O[C@@H](OC[C@H]2O[C@@H](Oc3c(-c4ccc(O)c(O)c4)oc4cc(O)cc(O)c4c3=O)[C@H](O)[C@@H](O)[C@@H]2O)[C@H](O)[C@H](O)[C@H]1O`: the result was inactive.

For `O=C1O[C@H](CO)[C@@H](O)[C@H](O)[C@H]1O`, the outcome was inactive.

Consider `CCCCC(CC)C(=O)OCCOCCOCCOC(=O)C(CC)CCCC` (stereo not given), for which the outcome was inactive.

For `Cc1ccc(C(=O)O)o1`, the result was inactive.

For the compound `C=CC(=O)OCCCCCCCC(C)C`, the outcome was inactive.

In the case of `C=C1C2CCC(C2)C1(C)C` (stereo not given), the outcome was inactive.

In the case of `O=C(c1ccc(O)cc1)c1ccc(O)cc1O`, the outcome was inactive.

`CCCCC(CC)COC(=O)CCCCCCCC(=O)OCC(CC)CCCC` (stereo not given): the outcome was inactive.

With `CCc1ccccc1O`, the outcome was inactive.

On to `CNC[C@H](O)[C@@H](O)[C@H](O)[C@H](O)CO`, for which the outcome was inactive.

For the compound `Cc1ccc(C)c(C)c1`, the result was inactive.

With `CCCCC(CC)COC(C)=O` (stereo not given), the result was inactive.

Take `CC[Si](OC(C)=O)(OC(C)=O)OC(C)=O`: the outcome was inactive.

As to `CCCCCCCCCCCCOCC1CO1` (stereo not given), the result was inactive.

For `OC1CCCC1`, the result was inactive.

With `C=C(C)C(=O)OCC(CC)(COC(=O)C(=C)C)COC(=O)C(=C)C`, the result was inactive.

For the compound `C=C(C)C(=O)OCCCCCCCCCCCC`, the outcome was inactive.

For the compound `CCCCC(CC)COC(=O)/C=C\C(=O)OCC(CC)CCCC` (stereo not given), the result was inactive.

With `C=C(C)C(=O)OCCC[Si](OC)(OC)OC`, the outcome was inactive.

In the case of `CCCCCCOC(C)=O`, the outcome was inactive.

`O=C(Cl)c1c(Cl)c(Cl)c(C(=O)Cl)c(Cl)c1Cl`: the result was inactive.

In the case of `CC(=O)[C@@]1(O)CC[C@H]2[C@@H]3CCC4=CC(=O)CC[C@]4(C)[C@H]3CC[C@@]21C`, the result was inactive.

For the compound `O=[N+]([O-])C(CO)(CO)CO`, the result was inactive.

Take `NCCNCCNCCNCCN`: the outcome was inactive.

Consider `Oc1ccc(OCc2ccccc2)cc1`, for which the result was inactive.

Consider `COC(=O)c1ccccc1O`, for which the outcome was inactive.

As to `CN(C)c1ccc(C(=N)c2ccc(N(C)C)cc2)cc1`, the outcome was inactive.

For `O=Nc1ccc(O)cc1`, the result was inactive.

For `O=C1CCCCC1`, the outcome was inactive.

Turning to `c1ccc2ccccc2c1`, the result was inactive.

`CN(C)c1cccc(O)c1`: the outcome was inactive.

`CC1=CC[C@H]2C[C@@H]1C2(C)C`: the outcome was inactive.

Regarding `COC(=O)Nc1nc2ccc(Sc3ccccc3)cc2[nH]1`, the result was inactive.

With `CCC(C)C=O` (stereo not given), the result was inactive.
